Calls of active or inactive are those of the source.
What was measured:
[1] = tested on: Wnt5a (protein binding on small-molecule microarray); assay: small molecules binding Wnt5a protein – biophysical, small-molecule microarray, 635/667 nm fluorescence, primary screen (AID 1142); settings: 635 nm fluorescence, higher = more signal;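 note: fluorescence read at 667 nm with signal to noise per printed feature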
[2] = ATP-based viability of Huh7 replicon cells – cell-based, CellTiter-Glo luminescence, basal, 48 h, cytotoxicity control for HCV replication inhibitor project, primary screen (AID 1143); settings: higher = more signal, called active from +8 up or from −8 down;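 note: Huh7 hepatoma cells carrying a hepatitis C replication reporter with no stimulus; test concentration not given here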
[3] = basal CRE-LacZ reporter activity in PC12 – cell-based, unstimulated, primary screen (AID 1145); settings: no forskolin, luminescence, 4.5 h, higher = more signal, called active from +8 up or from −8 down
[4] = forskolin-driven CRE-LacZ activity in PC12 – cell-based, CRE-LacZ reporter, forskolin-stimulated, primary screen (AID 1146); settings: luminescence, 4.5 h, higher = more signal, called active from +8 up or from −8 down;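 note: PC12 cells with 6xCRE LacZ reporter stimulated by forskolin 10 µM; beta-galactosidase reporter signal reflecting CREB driven transcription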
[5] = biological target: Streptavidin (Streptomyces avidinii) (UniProt P22629); assay: compounds binding control protein streptavidin – biophysical, small-molecule microarray, 635/667 nm fluorescence, artefact control for SMM compound annotation, primary screen (AID 1147); settings: higher = more signal;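 note: signal reflects streptavidin binding to arrayed compounds as a control protein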
[6] = probe aInhba binding on compound microarray – biochemical, small-molecule microarray, 635/667 nm fluorescence, primary screen (AID 1148); settings: higher = more signal;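 note: score merges 667nm spot fluorescence with signal-to-noise for antibody binding to printed compounds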
[7] = biological target: Torsin-1A (Homo sapiens) (UniProt O14656); assay: TOR1A wild-type binding on microarray – cell lysate, small-molecule microarray, lysate, 635/667 nm, primary screen (AID 1149); settings: COS7 hTOR1A-WT lysate, 635 nm fluorescence, higher = more signal
[8] = biological target: Torsin-1A (Homo sapiens) (UniProt O14656); assay: torsin A mutant lysate binding on microarrays – cell lysate, small-molecule microarray, COS7 lysate, 635/667 nm fluorescence, primary screen (AID 1150); settings: COS7 hTOR1A mutant lysate, 635 nm fluorescence, higher = more signal;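 note: score pools 667 nm emission and signal to noise measuring lysate protein binding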
[9] = tested on: Sonic hedgehog protein (Shh); assay: Sonic hedgehog microarray binding compounds – biochemical, small-molecule microarray, 635/667 nm fluorescence, primary screen (AID 1151); settings: 635 nm fluorescence, higher = more signal;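 note: Shh protein binding to compounds spotted on small-molecule microarray slides; score combines spot fluorescence intensity with signal-to-noise across triplicate slides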
[10] = optical density shifts of acrAB sulA E. coli – strain DRC41, OD650, 48 h, E. coli filamentation inducer project, primary screen (AID 1152); settings: higher = more signal, called active from +8 up or from −8 down;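 note: E. coli MC1000 strain DRC41 lacking acrAB efflux pump and sulA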
[11] = probe aLefty1 binding on compound microarray – biochemical, small-molecule microarray, 635/667 nm fluorescence, primary screen (AID 1153); settings: higher = more signal;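 note: score merges spot fluorescence with signal-to-noise ratio from the scanned slide images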
[12] = plasmodial surface anion channel blockers, osmotic lysis – cell-based, P. falciparum Indochina, OD700, 1 h, primary screen (AID 1154); settings: P. falciparum Indochina infected RBC osmotic lysis, higher = more signal, called active from +8 up or from −8 down
[13] = plasmodial surface anion channel blockers, osmotic lysis – cell-based, P. falciparum Indochina, OD700, 2 h, primary screen (AID 1155);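 note: lysis reports solute entry through the parasite surface anion channel PSAC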; settings: P. falciparum Indochina infected erythrocytes, higher = more signal, called active from +8 up or from −8 down
[14] = changes in parasitized red cell lysis, either direction – P. falciparum Indochina, OD700, 3 h, PSAC antagonist project, primary screen (AID 1156); settings: P. falciparum-infected erythrocytes, osmotic lysis, higher = more signal, called active from +8 up or from −8 down
[15] = plasmodial surface anion channel blockers, osmotic lysis – cell-based, P. falciparum Indochina, OD700, 18 h, primary screen (AID 1157); settings: P. falciparum Indochina infected erythrocytes, osmotic lysis OD700, 18 h; higher = more signal, called active from +8 up or from −8 down
[16] = S6 kinase pathway phospho-S6 level changes – cell-based, A549, cytoblot, luminescence, serum-stimulated, primary screen (AID 1158); settings: 5 h, higher = more signal;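 note: serum-stimulated A549 lung adenocarcinoma cells; signal is phosphorylated S6 detected by cytoblot immunostaining with HRP secondary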
[17] = biological target: NADPH oxidase 2 (Homo sapiens) (UniProt P04839); assay: compounds shifting NOX2 Amplex Red fluorescence – cell-based, HEK293-NOX2, PMA-stimulated, NOX inhibitor project, primary screen (AID 1159); settings: 45 min, higher = more signal, called active from +8 up or from −8 down; note: test concentration not given here
[18] = biological target: NADPH oxidase 4 (Homo sapiens) (UniProt Q9NPH5); assay: compounds shifting NOX4 Amplex Red fluorescence – cell-based, HEK293-NOX4, tetracycline-induced, NOX inhibitor project, primary screen (AID 1160); settings: HEK293-NOX4, Amplex Red H2O2 fluorescence, 45 min; higher = more signal, called active from +8 up or from −8 down
[19] = biological target: NADPH oxidase 5 (Homo sapiens) (UniProt Q96PH1); assay: compounds shifting NOX5 Amplex Red fluorescence – cell-based, HEK293-NOX5, NOX inhibitor project, primary screen (AID 1161); settings: HEK293-NOX5, ionomycin, 45 min, higher = more signal
[20] = compound effects on lung adenocarcinoma cell viability – A549, calcein-AM fluorescence, 48 h, basal, profiling panel (AID 1162); settings: higher = more signal; note: test concentration not given here

NADPH oxidase 5 (Homo sapiens), sequence (Q96PH1 whole entry, looked up): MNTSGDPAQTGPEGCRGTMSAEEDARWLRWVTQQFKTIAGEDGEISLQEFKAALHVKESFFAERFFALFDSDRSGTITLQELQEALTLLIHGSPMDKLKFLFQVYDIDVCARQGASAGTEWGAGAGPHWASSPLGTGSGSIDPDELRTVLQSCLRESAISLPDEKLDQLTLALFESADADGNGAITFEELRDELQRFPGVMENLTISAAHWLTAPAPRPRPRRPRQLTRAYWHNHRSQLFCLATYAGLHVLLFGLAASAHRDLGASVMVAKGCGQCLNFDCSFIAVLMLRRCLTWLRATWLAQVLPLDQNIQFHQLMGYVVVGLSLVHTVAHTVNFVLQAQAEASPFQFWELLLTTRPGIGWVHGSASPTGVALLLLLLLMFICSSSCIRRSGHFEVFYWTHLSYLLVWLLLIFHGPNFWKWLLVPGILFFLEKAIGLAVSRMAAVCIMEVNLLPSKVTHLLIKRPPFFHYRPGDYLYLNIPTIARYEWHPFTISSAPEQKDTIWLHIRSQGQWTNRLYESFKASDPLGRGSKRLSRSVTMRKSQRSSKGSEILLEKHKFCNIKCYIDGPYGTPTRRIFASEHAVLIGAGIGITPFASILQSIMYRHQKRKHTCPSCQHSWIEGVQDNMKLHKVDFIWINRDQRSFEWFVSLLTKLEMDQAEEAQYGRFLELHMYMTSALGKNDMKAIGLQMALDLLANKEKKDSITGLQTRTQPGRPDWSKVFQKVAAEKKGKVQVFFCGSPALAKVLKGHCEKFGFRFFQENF
Torsin-1A (Homo sapiens), sequence (O14656 whole entry, looked up): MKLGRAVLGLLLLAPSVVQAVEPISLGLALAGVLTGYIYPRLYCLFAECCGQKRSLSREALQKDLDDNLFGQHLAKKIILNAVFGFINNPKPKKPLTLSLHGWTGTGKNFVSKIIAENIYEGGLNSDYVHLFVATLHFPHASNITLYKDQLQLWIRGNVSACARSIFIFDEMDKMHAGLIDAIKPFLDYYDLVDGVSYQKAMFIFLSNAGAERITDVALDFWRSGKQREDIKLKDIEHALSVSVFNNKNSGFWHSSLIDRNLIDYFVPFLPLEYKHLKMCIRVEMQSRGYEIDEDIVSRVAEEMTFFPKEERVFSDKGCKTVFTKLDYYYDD
NADPH oxidase 2 (Homo sapiens), sequence (P04839 whole entry, looked up): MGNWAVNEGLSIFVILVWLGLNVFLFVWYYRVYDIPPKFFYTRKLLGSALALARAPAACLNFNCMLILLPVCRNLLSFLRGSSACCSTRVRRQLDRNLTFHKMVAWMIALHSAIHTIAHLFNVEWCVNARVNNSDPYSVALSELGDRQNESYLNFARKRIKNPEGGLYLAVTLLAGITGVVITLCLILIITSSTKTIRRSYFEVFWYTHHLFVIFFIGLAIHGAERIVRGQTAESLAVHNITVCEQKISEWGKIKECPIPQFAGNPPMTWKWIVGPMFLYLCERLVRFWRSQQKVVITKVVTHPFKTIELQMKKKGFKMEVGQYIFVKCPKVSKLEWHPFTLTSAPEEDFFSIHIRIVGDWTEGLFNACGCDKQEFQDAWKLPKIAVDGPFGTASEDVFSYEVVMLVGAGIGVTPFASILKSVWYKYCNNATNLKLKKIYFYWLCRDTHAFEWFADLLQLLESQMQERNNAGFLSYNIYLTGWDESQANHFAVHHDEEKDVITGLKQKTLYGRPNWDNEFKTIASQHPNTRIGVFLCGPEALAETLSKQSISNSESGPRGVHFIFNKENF
Streptavidin (Streptomyces avidinii), sequence (P22629 whole entry, looked up): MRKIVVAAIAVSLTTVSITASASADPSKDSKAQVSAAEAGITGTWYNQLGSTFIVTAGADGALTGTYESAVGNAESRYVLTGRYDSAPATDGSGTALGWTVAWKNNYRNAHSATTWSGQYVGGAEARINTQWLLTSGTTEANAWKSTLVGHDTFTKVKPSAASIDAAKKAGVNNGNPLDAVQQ
NADPH oxidase 4 (Homo sapiens), sequence (Q9NPH5 whole entry, looked up): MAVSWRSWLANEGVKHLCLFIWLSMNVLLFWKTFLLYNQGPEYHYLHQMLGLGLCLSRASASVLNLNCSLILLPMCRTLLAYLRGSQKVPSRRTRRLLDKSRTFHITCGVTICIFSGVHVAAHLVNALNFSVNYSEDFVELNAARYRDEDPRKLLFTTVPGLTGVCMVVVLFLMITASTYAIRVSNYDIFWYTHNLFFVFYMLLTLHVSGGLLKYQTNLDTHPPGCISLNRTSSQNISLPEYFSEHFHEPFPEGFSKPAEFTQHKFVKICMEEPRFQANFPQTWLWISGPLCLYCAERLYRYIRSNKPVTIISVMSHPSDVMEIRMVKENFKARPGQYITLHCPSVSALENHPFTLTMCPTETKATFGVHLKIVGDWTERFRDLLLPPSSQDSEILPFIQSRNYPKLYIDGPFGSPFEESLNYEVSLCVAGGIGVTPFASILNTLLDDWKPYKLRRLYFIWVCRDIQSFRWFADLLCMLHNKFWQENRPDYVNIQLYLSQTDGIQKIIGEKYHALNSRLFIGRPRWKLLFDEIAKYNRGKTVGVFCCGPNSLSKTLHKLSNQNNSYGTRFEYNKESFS

COC(=O)c1c(CC[C@@H](CO)NC(=O)Nc2ccc(OC)cc2)oc(C(=O)Cc2ccccc2)c1C(=O)OC
composite z-score [1]: 0.0603
z-score [2]: 0.566 (inactive)
z-score [3]: 9.58 (active)
z-score [4]: -0.453 (inactive)
composite z-score [5]: 0.652
composite z-score [6]: -0.0531
composite z-score [7]: 0.462
composite z-score [8]: 0.943
composite z-score [9]: 0.97
z-score [10]: 1.7 (inactive)
composite z-score [11]: -0.147
z-score [12]: 3.06 (inactive)
z-score [13]: 1.01 (inactive)
z-score [14]: 0.681 (inactive)
z-score [15]: 0.458 (inactive)
z-score [16]: -0.0632
z-score [17]: 1.31 (inactive)
z-score [18]: 0.649 (inactive)
z-score [19]: -2.22
z-score [20]: -1.27

O=C(N1CCCCC1)[C@@]1(Cc2ccccc2)N=C(c2ccc(OCCCO)cc2)O[C@H]1c1ccccc1
composite z-score [1]: 0.578
z-score [2]: -5.07 (inactive)
z-score [3]: 0.414 (inactive)
z-score [4]: -1.06 (inactive)
composite z-score [5]: 1.13
composite z-score [6]: 0.749
composite z-score [7]: 0.599
composite z-score [8]: 1.42
composite z-score [9]: -0.401
z-score [10]: 0.696 (inactive)
composite z-score [11]: 1.17
z-score [12]: 14.3 (active)
z-score [13]: 2.37 (inactive)
z-score [14]: 2.82 (inactive)
z-score [15]: -0.657 (inactive)
z-score [16]: 0.845
z-score [17]: -2.63 (inactive)
z-score [18]: 0.489 (inactive)
z-score [19]: -0.326
z-score [20]: -1.51

CO[C@H]1O[C@H](CO)[C@@H](OC(=O)Nc2ccccc2)[C@H](OC(=O)Nc2ccccc2-c2ccccc2)[C@@H]1OC(=O)Nc1ccccc1-c1ccccc1
composite z-score [1]: 0.36
z-score [2]: -5.22 (inactive)
z-score [3]: 0.204 (inactive)
z-score [4]: -0.446 (inactive)
composite z-score [5]: 1.44
composite z-score [6]: 0.329
composite z-score [7]: 1.17
composite z-score [8]: 0.806
composite z-score [9]: 2.03
z-score [10]: 1.33 (inactive)
composite z-score [11]: 1.29
z-score [12]: 2.57 (inactive)
z-score [13]: 0.116 (inactive)
z-score [14]: -0.358 (inactive)
z-score [15]: -2.03 (inactive)
z-score [16]: 1.01
z-score [17]: 2.2 (inactive)
z-score [18]: 0.697 (inactive)
z-score [19]: 0.306
z-score [20]: -1.01

COCCOC(=O)N1C(=O)[C@@]2(c3ccccc31)[C@H](C(=O)Nc1nc3ccccc3s1)[C@H]1C(=O)O[C@H](c3ccccc3)[C@H](c3ccccc3)N1[C@@H]2c1ccc(O)cc1
composite z-score [1]: 0.418
z-score [2]: -3.59 (inactive)
z-score [3]: -0.199 (inactive)
z-score [4]: -0.395 (inactive)
composite z-score [5]: 0.511
composite z-score [6]: 0.263
composite z-score [7]: 0.815
composite z-score [8]: -0.06
composite z-score [9]: 2.07
z-score [10]: 2.37 (inactive)
composite z-score [11]: 0.577
z-score [12]: 10.9 (active)
z-score [13]: 5 (inactive)
z-score [14]: 1.67 (inactive)
z-score [15]: 2.06 (inactive)
z-score [16]: 1.92
z-score [17]: -0.333 (inactive)
z-score [18]: -0.395 (inactive)
z-score [19]: 1.28
z-score [20]: 0.751

CCOC(=O)C[C@H]1[C@H](OC(=O)c2ccc(-c3ccccc3)cc2)[C@@H](NC(=O)C2CCCCC2)c2cc(OCCCO)ccc2N1C(=O)c1ccc2ccccc2n1
composite z-score [1]: 0.0447
z-score [2]: -0.0226 (inactive)
z-score [3]: 3.51 (inactive)
z-score [4]: -0.876 (inactive)
composite z-score [5]: 0.391
composite z-score [6]: 0.0582
composite z-score [7]: 0.688
composite z-score [8]: 0.525
composite z-score [9]: 0.21
z-score [10]: 2.69 (inactive)
composite z-score [11]: 0.0278
z-score [12]: 1.45 (inactive)
z-score [13]: -0.755 (inactive)
z-score [14]: -0.0072 (inactive)
z-score [15]: -1.16 (inactive)
z-score [16]: 1.5
z-score [17]: 1.13 (inactive)
z-score [18]: 1.3 (inactive)
z-score [19]: 1.94
z-score [20]: 1.23
